Results filed as inconclusive are left out. Activity calls are given as the source filed them. Unless noted, the call rests on the fitted dose curve; in most records, active means well fitted curve in the direction sought with a large enough effect in the repeat runs; inconclusive means weak or mixed curves; inactive means no such curve, though single readings can be large; an effect the other way counts as inactive or inconclusive.
Key:
[1] = molecular target: Thyrotropin receptor (Homo sapiens) (UniProt P16473); experiment: qHTS assay to identify small molecule antagonists of the thyroid stimulating hormone receptor (TSHR) signaling pathway (AID 1259385; calls by dose curve; further: nearly all actives have a fitted effect of over 20% in size)
Summary of the method: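 TSHR-HEK293 cells (800/well) plated 18 h, then compounds with Ro20-1724 and TSH at 1.5 ng/mL final, 30 min at room temperature. cAMP quantified by HTRF (cAMP-d2/anti-cAMP-cryptate, 1 h); 15 concentrations in triplicate.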

[2] = qHTS assay to identify small molecule agonists of the estrogen receptor alpha (ER-alpha) signaling pathway in the presence of an antagonist - cell viability counter screen (AID 1259386);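 further: series mostly up to about 92 µM; cells exposed to compounds for 22 h at 37 °C before the viability read; nearly all actives have a fitted effect of over 30% in size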
Summary of the method: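 Using estrogen-depleted VM7Luc4E2 cells, the 15-concentration compound series was applied together with 10.0nM ICI-182,780 and incubated 22hr at 37C/5% CO2. Cell viability was then scored by CellTiter-Fluor.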

[3] = molecular target: Progesterone receptor (Homo sapiens) (UniProt P06401); experiment: qHTS assay to identify small molecule agonists of the progesterone receptor (PR) signaling pathway (AID 1346784; calls by dose curve; further: nearly all actives have a fitted effect of over 30% in size)
Summary of the method: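 Fluorescence from LiveBLAzer B/G FRET substrate cleavage (2 hr, RT) reported PR activation in PR-UAS-bla HEK 293T cells treated 16 hr at 37C/5% CO2 with compounds; medium contained 2% charcoal-stripped FBS.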

[4] = molecular target: Progesterone receptor (Homo sapiens) (UniProt P06401); experiment: qHTS assay to identify small molecule antagonists of the progesterone receptor (PR) signaling pathway (AID 1346795; active means well fitted inhibition curve with a large enough effect in the signal ratio in the repeat runs, not every such curve was filed as active; the % refers to the signal ratio)
Summary of the method: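 Fluorescence intensity measured 2 hr after adding beta-lactamase FRET substrate to PR-UAS-bla HEK293T cells that had been co-treated 16 hr with compound and 1 nM R5020 (final concentration) in 2% charcoal-stripped FBS.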

[5] = qHTS assay to identify small molecule antagonists of the progesterone receptor (PR) signaling pathway - cell viability counter screen (AID 1346798); further: series mostly up to about 92 µM; nearly all actives have a fitted effect of over 50% in size
Summary of the method: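 CellTiter-Glo luminescence; PR-UAS-bla HEK293T, 3,000 cells/well; compound + R5020, 16 hr, 37C/5% CO2; 30 min RT before read.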

[6] = qHTS assay to identify small molecule agonists of the progesterone receptor (PR) signaling pathway - cell viability counter screen (AID 1346799; calls by dose curve; further: nearly all actives have a fitted effect of over 45% in size)
Summary of the method: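 In parallel with the beta-lactamase readout, cytotoxicity toward PR-UAS-bla HEK293T cells was measured by CellTiter-Glo luminescence following 16 hr compound incubation in 2% charcoal-stripped FBS medium.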

[7] = qHTS assay to identify small molecule antagonists of the TGF-beta/Smad signaling pathway - cell viability counter screen (AID 1346824); further: nearly all actives have a fitted effect of over 50% in size
Summary of the method: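 SBE-bla HEK 293T cells, incubated overnight, then compound plus 0.25 ng/mL TGF-beta1 (stock added) for 5 hr at 37 C. Viability was read in the same wells by CellTiter-Glo luminescence after 30 min at room temperature.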

[8] = qHTS assay to identify small molecule agonists of the TGF-beta/Smad signaling pathway - cell viability counter screen (AID 1346829); further: top concentration of the series differs between compounds; nearly all actives have a fitted effect of over 45% in size
Summary of the method: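 In parallel with the Smad reporter read, viability of HEK 293T cells stably carrying SBE-bla is quantified by ATP luminescence following 5 hr compound treatment.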

[9] = qHTS assay to identify small molecule agonists of the TGF-beta/Smad signaling pathway (AID 1346859; active means well fitted activation curve with a large enough effect in the signal ratio in the repeat runs, not every such curve was filed as active; the % refers to the signal ratio; further: series mostly up to about 77 µM)
Summary of the method: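 After overnight seeding, SBE-bla HEK 293T cells are dosed with compounds in DMSO and kept 5 hr at 37 C, 5% CO2. LiveBLAzer-type FRET substrate is then applied for 2 hr at room temperature.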

[10] = Human pregnane X receptor (PXR) small molecule agonists, qHTS cell viability counter screen (AID 1346977); further: nearly all actives have a fitted effect of over 50% in size
Summary of the method: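 Viability counter screen: CellTiter-Fluor signal in PXR-Luc HepG2 cells, 24hr compound exposure, 37C, 5% CO2.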

[11] = Caspase-3/7 induction in HepG2 cells by small molecules, qHTS assay (AID 1346978); further: nearly all actives have a fitted effect of over 15% in size
Summary of the method: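 Wild-type HepG2 cells, 2,000/well, settled 5 hr at 37 C and 5% CO2, then compound-treated for 17 hr; caspase-3/7 activity read by luminescent Caspase-Glo 3/7 after 30 min at room temperature.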

[12] = Caspase-3/7 induction in CHO-K1 cells by small molecules, qHTS cell viability counter screen (AID 1346979); further: nearly all actives have a fitted effect of over 35% in size
Summary of the method: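 Viability readout by fluorescence (CellTiter-Fluor) on wild-type CHO-K1 cells exposed for 16hr at 37C and 5% CO2 to compounds delivered in DMSO; reagent incubated 1hr before reading.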

[13] = Caspase-3/7 induction in CHO-K1 cells by small molecules, qHTS assay (AID 1346980); further: nearly all actives have a fitted effect of over 15% in size
Summary of the method: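 Wild-type CHO-K1 cells exposed to compounds for 17hr at 37 C, 5% CO2. Caspase-3/7 activity then measured by Caspase-Glo 3/7 luminescence after 30min at room temperature.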

[14] = molecular target: Nuclear receptor subfamily 1 group I member 2 (Homo sapiens) (UniProt O75469); experiment: Human pregnane X receptor (PXR) small molecule agonists, qHTS assay (AID 1346982); further: nearly all actives have a fitted effect of over 35% in size
Summary of the method: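 Tox21 qHTS; PXR-Luc HepG2; compounds pinned from DMSO; 24 hr, 37 C; ONE-Glo luciferase detection, 30 min room temperature.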

[15] = Caspase-3/7 induction in HepG2 cells by small molecules, qHTS cell viability counter screen (AID 1346981); further: series mostly up to about 92 µM; nearly all actives have a fitted effect of over 30% in size
Summary of the method: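 After a 5-hr attachment period at 37 C and 5% CO2, wild-type HepG2 cells received compounds in DMSO. Sixteen hours later CellTiter-Fluor was dispensed and the fluorescent signal quantified after a further hour.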

[16] = molecular target: Thyrotropin-releasing hormone receptor (Homo sapiens) (UniProt P34981); experiment: qHTS assay to identify small molecule antagonists of the thyrotropin-releasing hormone receptor (TRHR) signaling pathway (AID 1346877; active means well fitted inhibition curve with a large enough effect in the repeat runs, not every such curve was filed as active; further: series mostly up to about 51 µM)
Summary of the method: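 Calcium signal in dye-loaded TRHR/HEK293 cells; compounds added 5 min before TRH (1 nM final); fluorescence monitored 3 min at 1 s steps.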

[17] = molecular target: Thyrotropin-releasing hormone receptor (Homo sapiens) (UniProt P34981); experiment: qHTS assay to identify small molecule agonists of the thyrotropin-releasing hormone receptor (TRHR) signaling pathway (AID 1346891; calls by dose curve;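 further: HEK293 cells expressing TRHR with calcium dye readout; series mostly up to about 58 µM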)
Summary of the method: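 Compounds were tested as agonists at 15 concentrations, in triplicate, on TRHR-Hek293 cells; calcium-sensitive dye fluorescence was recorded for 3 min following addition.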

[18] = molecular target: Nuclear receptor subfamily 1 group I member 2 (Rattus norvegicus) (UniProt Q9R1A7); experiment: Rat pregnane X receptor (rPXR) activation by small molecules, qHTS assay (AID 1346983); conditions: rPXR luciferase reporter cells, One-Glo luminescence, 24 h; max activation: hits give high values; further: nearly all actives have a fitted effect of over 20% in size
Summary of the method: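 Cell-based rPXR activation assay: rPXR cells, 2,000 per well, rested 5hr at 37 C, then exposed to compounds in DMSO for 24 hr at 37 C. Luciferase activity read by One-Glo luminescence after 30 min at room temperature.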

[19] = molecular target: Nuclear receptor subfamily 1 group I member 2 (Homo sapiens) (UniProt O75469); experiment: CYP3A4 induction through human pregnane X receptor (PXR) by small molecules, qHTS assay (AID 1346984); further: nearly all actives have a fitted effect of over 40% in size
Summary of the method: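 Cells (DPX-2; HepG2 with PXR element plus CYP3A4-promoter luciferase) settled 5hr, then were treated 24hr at 37C. A 3hr, 3uM-final Luciferin-IPA step preceded luminescence measurement with One-Glo.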

[20] = molecular target: Nuclear receptor subfamily 1 group I member 2 (Homo sapiens) (UniProt O75469); experiment: Human pregnane X receptor (PXR) activation by small molecules, qHTS assay (AID 1346985); further: nearly all actives have a fitted effect of over 40% in size
Summary of the method: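 DPX-2 cells (HepG2 co-transfected with a PXR response element and a CYP3A4-promoter luciferase construct) were seeded at 2,000 per well, rested 5 hr at 37C, then exposed to DMSO-dissolved compounds for 24 hr. Activation was read as luciferase luminescence.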
On the % scale 0 is the no-effect control and ±100 the full control effect.

Nuclear receptor subfamily 1 group I member 2 (Rattus norvegicus), sequence (Q9R1A7 whole entry, looked up): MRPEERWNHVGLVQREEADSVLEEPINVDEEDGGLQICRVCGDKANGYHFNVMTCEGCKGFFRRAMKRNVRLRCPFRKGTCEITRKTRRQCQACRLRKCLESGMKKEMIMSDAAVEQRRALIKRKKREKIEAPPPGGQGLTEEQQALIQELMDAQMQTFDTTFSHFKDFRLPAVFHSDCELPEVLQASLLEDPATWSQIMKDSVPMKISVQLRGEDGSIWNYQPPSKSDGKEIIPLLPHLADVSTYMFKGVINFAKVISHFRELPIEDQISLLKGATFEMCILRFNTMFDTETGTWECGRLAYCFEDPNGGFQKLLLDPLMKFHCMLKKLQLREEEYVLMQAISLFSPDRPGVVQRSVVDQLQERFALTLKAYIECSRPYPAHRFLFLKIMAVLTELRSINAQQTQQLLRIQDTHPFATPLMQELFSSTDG
Progesterone receptor (Homo sapiens), sequence (P06401 whole entry, looked up): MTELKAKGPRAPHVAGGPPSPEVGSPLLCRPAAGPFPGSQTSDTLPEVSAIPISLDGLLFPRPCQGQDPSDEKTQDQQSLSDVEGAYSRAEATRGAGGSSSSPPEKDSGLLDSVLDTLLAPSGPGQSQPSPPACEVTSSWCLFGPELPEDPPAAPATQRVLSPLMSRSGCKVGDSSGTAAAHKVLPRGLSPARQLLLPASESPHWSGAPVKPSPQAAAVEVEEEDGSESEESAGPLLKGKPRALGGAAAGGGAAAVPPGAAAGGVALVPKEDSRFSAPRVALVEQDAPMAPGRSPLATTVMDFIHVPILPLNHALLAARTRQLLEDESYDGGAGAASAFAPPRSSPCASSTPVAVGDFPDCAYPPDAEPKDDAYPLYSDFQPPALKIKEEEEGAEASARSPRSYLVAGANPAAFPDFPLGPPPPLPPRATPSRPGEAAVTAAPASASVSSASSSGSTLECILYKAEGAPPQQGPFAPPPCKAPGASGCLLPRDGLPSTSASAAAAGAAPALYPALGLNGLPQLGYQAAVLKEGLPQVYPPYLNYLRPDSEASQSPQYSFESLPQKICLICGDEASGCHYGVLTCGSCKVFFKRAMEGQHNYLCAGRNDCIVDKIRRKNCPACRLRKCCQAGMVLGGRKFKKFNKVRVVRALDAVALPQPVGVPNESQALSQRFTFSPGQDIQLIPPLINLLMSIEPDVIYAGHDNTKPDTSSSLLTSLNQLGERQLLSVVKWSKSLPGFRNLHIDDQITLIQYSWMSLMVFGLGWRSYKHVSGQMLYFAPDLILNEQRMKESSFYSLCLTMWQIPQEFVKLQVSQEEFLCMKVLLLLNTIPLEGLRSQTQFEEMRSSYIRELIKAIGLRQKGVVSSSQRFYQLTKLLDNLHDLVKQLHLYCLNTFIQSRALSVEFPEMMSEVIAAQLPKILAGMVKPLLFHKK
Thyrotropin-releasing hormone receptor (Homo sapiens), sequence (P34981 whole entry, looked up): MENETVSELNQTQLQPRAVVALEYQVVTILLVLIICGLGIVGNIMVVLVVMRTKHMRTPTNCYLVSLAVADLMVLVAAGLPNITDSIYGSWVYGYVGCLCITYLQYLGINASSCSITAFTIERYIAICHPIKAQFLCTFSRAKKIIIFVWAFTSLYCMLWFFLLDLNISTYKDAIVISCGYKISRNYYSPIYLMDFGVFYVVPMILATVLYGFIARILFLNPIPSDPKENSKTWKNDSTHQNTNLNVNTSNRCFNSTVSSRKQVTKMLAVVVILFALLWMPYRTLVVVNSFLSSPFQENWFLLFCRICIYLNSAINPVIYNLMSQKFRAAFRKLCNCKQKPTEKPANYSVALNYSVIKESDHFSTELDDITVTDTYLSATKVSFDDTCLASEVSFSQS
Thyrotropin receptor (Homo sapiens), sequence (P16473 whole entry, looked up): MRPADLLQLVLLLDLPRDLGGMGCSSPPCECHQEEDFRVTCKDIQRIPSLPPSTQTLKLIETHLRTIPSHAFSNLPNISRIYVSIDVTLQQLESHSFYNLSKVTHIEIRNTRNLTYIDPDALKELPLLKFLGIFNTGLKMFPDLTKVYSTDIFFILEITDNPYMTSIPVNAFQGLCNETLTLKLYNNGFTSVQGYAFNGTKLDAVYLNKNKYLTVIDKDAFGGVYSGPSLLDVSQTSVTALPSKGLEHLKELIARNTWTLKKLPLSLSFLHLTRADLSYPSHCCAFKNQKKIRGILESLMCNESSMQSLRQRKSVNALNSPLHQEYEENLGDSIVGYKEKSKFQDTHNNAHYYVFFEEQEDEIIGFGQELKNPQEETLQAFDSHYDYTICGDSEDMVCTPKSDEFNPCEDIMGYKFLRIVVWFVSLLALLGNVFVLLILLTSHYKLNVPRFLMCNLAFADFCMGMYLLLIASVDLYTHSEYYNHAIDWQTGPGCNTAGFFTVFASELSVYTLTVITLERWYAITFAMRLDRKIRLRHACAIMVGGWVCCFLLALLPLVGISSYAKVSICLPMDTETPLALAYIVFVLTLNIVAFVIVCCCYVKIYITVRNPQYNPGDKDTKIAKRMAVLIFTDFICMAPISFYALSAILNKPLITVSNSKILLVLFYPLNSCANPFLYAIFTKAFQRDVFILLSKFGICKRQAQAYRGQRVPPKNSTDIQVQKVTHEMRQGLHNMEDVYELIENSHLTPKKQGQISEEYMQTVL
Nuclear receptor subfamily 1 group I member 2 (Homo sapiens), sequence (O75469 whole entry, looked up): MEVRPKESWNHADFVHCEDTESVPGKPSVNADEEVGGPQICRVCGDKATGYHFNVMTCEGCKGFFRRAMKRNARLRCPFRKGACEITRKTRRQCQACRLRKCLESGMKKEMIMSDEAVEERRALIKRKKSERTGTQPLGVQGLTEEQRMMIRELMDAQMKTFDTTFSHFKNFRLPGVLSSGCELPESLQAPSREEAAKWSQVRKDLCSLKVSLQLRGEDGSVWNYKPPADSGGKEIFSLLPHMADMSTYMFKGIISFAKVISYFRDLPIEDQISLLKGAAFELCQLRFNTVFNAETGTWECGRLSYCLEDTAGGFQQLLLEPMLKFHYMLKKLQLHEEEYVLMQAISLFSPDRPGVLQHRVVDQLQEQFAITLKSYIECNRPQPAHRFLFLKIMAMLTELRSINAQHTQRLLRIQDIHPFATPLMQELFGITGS

CCCC(=O)OC(=O)CCC
inactive: Potency [1] | Potency [2] | Potency [3] | Potency [4] | Potency [5] | Potency [6] | outcome [7] | Potency [8] | Potency [9] | Potency [10] | Potency [11] | Potency [12] | outcome [13] | Potency [14]

COC(=O)c1sccc1S(N)(=O)=O
inactive: Potency [1] | Potency [2] | Potency [3] | Potency [4] | Potency [5] | Potency [6] | outcome [7] | Potency [8] | Potency [9] | Potency [11] | Potency [12] | outcome [13] | Potency [15] | Potency [14]

O=C1[C@@H]2[C@H]3CC[C@H](C3)[C@@H]2C(=O)N1CCCCN1CCN(c2ncccn2)CC1
inactive: Potency [1] | Potency [2] | Potency [3] | Potency [4] | Potency [5] | Potency [6] | outcome [7] | Potency [8] | Potency [9] | Potency [10] | Potency [11] | outcome [13] | Potency [15] | Potency [14]

CC(C)CC(O)CC(C)C
inactive: Potency [1] | Potency [2] | Potency [3] | Potency [4] | Potency [5] | Potency [6] | outcome [7] | Potency [8] | Potency [9] | outcome [16] | outcome [17] | Potency [10] | Potency [11] | Potency [12] | outcome [13] | Potency [14]

Cc1cn([C@H]2C[C@H](F)[C@@H](CO)O2)c(=O)[nH]c1=O
inactive: Potency [1] | Potency [2] | Potency [3] | Potency [4] | Potency [5] | Potency [6] | outcome [7] | Potency [8] | Potency [9] | Potency [10] | Potency [11] | Potency [12] | outcome [13] | Potency [15] | Potency [14] | max activation [18] -7.91% | Potency [19] | Potency [20]

CCN(CC)CCOC(=O)C(c1ccccc1)c1ccccc1
inactive: Potency [1] | Potency [2] | Potency [3] | Potency [4] | Potency [5] | Potency [6] | outcome [7] | Potency [8] | Potency [9] | outcome [16] | outcome [17] | Potency [11] | Potency [12] | outcome [13] | Potency [14] | max activation [18] 0.131% | Potency [19] | Potency [20]

O=C1CC[C@@H](C(=O)O)N1
inactive: Potency [1] | Potency [2] | Potency [3] | Potency [4] | Potency [5] | Potency [6] | outcome [7] | Potency [8] | Potency [9] | outcome [16] | outcome [17] | Potency [10] | Potency [11] | outcome [13] | Potency [15] | Potency [14] | max activation [18] -5.25% | Potency [19] | Potency [20]

CCO[Si](C)(CCCOCC1CO1)OCC (configuration not stated)
inactive: Potency [1] | Potency [2] | Potency [3] | Potency [4] | Potency [5] | Potency [6] | outcome [7] | Potency [8] | Potency [9] | Potency [10] | Potency [11] | Potency [12] | outcome [13] | Potency [14]
